From PubChem BioAssay
Shown are actives, neighbours in structure and some others; about 8.7% of the full set was active somewhere.
Sfp inh: qHTS Assay for Inhibitors of Bacillus subtilis Sfp phosphopantetheinyl transferase (PPTase) | 4'-phosphopantetheinyl transferase ffp (Bacillus subtilis), Q9F4F7 | Biochemical Sfp PPTase activity, qHTS | Potency, µM, inactives show largest response in the series, negative = inhibition, hits mostly inhibitors | hit rate 3.5% among 310,000 | AID 1490, 2009;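 further: the enzyme is Sfp with the accession as filed and its product quenches rhodamine fluorescence; 0% = enzyme reaction without inhibitor and -100% = no enzyme wells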
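Buffer: 50 mM Hepes-Na pH 7.6, 10 mM MgCl2, 0.01% Nonidet P-40, 0.01% BSA. Enzyme 15 nM, pre-exposed to compound 15 min; substrates then added and fluorescence change tracked over 30 min.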
JMJD2A Tudor: qHTS Assay for Inhibitors of JMJD2A-Tudor Domain | Lysine-specific demethylase 4A (Homo sapiens), O75164 | AlphaScreen JMJD2A-Tudor / H3K4me3 peptide binding | Potency, µM (highest dose often 114 µM), without a hit: top-dose activity change, negative = inhibition, actives largely listed as inhibitors | hit rate 4.4% among 390,000 | AID 504339, 2011; further: on the % scale 0 is the no-effect control and ±100 the full control effect; nearly all actives have a fitted effect of over 50% in size
BAZ2B block: qHTS Assay for Inhibitors of BAZ2B; AlphaScreen BAZ2B-H3K14Ac peptide displacement; Potency, µM (highest dose often 114 µM), without a hit: top-dose activity change, negative = inhibition, most hits filed as inhibitors; hit rate 4.4% among 360,000; further: on the % scale 0 is the no-effect control and ±100 the full control effect; nearly all actives have a fitted effect of over 60% in size
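In this displacement format the biotinylated H3(5-23) peptide acetylated at Lys14 serves as ligand at 50 nM, with BAZ2B at 50 nM in PBS pH 7.4 containing 0.01% Tween-20. Donor and acceptor beads are 10 ug/mL final.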
HP1b binding inh: HTS for Inhibitors of HP1-beta Chromodomain Interactions with Methylated Histone Tails; Potency, µM (series often up to 114 µM), for inactives: at the highest dose activity change, negative = inhibition, most hits filed as inhibitors; AlphaScreen HP1-beta / biotin-H3K9me3 peptide binding; Chromobox protein homolog 1 (Homo sapiens), P83916; hit rate 0.56% among 390,000; further: nearly all actives have a fitted effect of over 70% in size
Target sequence (P83916 whole entry, looked up): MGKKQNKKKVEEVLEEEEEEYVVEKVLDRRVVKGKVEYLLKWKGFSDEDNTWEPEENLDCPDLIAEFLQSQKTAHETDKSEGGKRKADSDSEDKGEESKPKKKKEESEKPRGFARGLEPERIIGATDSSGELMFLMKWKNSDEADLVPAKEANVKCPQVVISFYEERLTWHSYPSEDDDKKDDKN
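HP1-beta protein (50 nM final) preincubated 30 min at room temperature with biotinylated H3(1-18)K9me3 peptide (50 nM) in PBS pH 7.4, 0.01% Tween-20, then compound added for 30 min. AlphaScreen streptavidin donor/nickel chelate acceptor beads (10 ug/mL final), 30 min dark, luminescence read.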
12-LOX inh: Primary qHTS assay for inhibitors of human arachidonate 12S-lipoxygenase (ALOX12): Round 2; purified 12hLO, xylenol orange hydroperoxide absorbance; Potency, µM (titrated, usually from 108 µM), for the others: at the top dose activity change, negative = inhibition, most hits filed as inhibitors; AID 1671190, 2021; hit rate 1.1% among 580,000; further: on the % scale 0 is the no-effect control and ±100 the full control effect
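Hydroperoxide product was detected by ferrous iron/xylenol orange as the 573 to 405 nm absorbance ratio. Arachidonic acid at 40 uM (final) was turned over for 30 min at room temperature by 150 nM human 12hLO, pH 7.0 Hepes buffer, after 15 min compound preincubation.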
G9a inh: qHTS Assay for Inhibitors of Histone Lysine Methyltransferase G9a. Histone-lysine N-methyltransferase EHMT2 (Homo sapiens), Q96KQ7. G9a H3K9 monomethylation, AlphaScreen, 2 h. Potency, µM (top dose mostly 102 µM), inactives show top-dose activity, negative = inhibition, most hits filed as inhibitors. hit rate 8.8% among 350,000; further: on the % scale 0 is the no-effect control and ±100 the full control effect; nearly all actives have a fitted effect of over 75% in size
Target sequence (Q96KQ7 913-1193 limits assumed): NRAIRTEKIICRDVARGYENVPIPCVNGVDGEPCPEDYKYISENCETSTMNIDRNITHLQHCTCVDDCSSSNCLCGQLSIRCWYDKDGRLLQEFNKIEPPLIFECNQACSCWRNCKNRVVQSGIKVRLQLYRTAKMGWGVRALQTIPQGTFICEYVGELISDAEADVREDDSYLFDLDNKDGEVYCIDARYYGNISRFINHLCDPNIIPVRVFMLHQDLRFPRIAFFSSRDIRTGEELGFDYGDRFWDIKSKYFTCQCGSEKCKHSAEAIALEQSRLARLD
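Readings reflect AlphaScreen signal from monomethyl-H3K9 antibody detection. HMT at 20 nM; substrate b-H3K9 500 nM; cofactor SAM 20 uM; 2 h RT reaction; compounds tested as titrations in qHTS with 15 min preincubation.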
An asterisk follows results filed as active; [ ] = another dose, or the depositor's remark. The call rests on the fitted dose curve; in most records, active means well fitted curve in the direction sought with a large enough effect; inconclusive means small, poorly fitted or top-dose-only effect, or another doubt; inactive means no such curve, though single readings can be large; an effect the other way counts as inactive or inconclusive. Potency means the concentration at half of the fitted maximal effect.

What do the screens show for `CCOCc1nnc(NC(=O)c2ccc(OC)cc2)s1`?
Sfp inh: -6.8%; JMJD2A Tudor: -1.2%; BAZ2B block: 11.1%; HP1b binding inh: 30.1%; 12-LOX inh: 0.0%; G9a inh: 9.6%[59 µM]

Results for Cc1c(C(=O)N(Cc2ccc(N(C)C)cc2)Cc2ccco2)oc2cc(Br)ccc12 ?
JMJD2A Tudor: 17.8µM*; BAZ2B block: inconclusive; HP1b binding inh: inconclusive; 12-LOX inh: -23.2%; G9a inh: inconclusive

How did O=C(CCS(=O)(=O)c1cccc2nsnc12)NC1CCCCCC1 do in these assays?
Sfp inh: -19.6%; JMJD2A Tudor: -10.8%; BAZ2B block: -1.4%[57.1 µM]; HP1b binding inh: 13.7%; 12-LOX inh: inconclusive; G9a inh: 39.8µM*

What do the screens show for `Cc1c(CCC(=O)NCc2nc(-c3ccccc3)no2)c(=O)oc2cc(O)ccc12`?
12-LOX inh: 2.8%

What do the screens show for `CCCn1c(=S)[nH]c2cc(C(=O)NCC3CCCO3)ccc2c1=O` (stereo unspecified)?
Sfp inh: 1.6%; JMJD2A Tudor: -1.4%; BAZ2B block: -7.6%; HP1b binding inh: 50.9%; 12-LOX inh: 12.3%[57.4 µM]; G9a inh: 10µM*

What do the screens show for `CCC1=C(C(=O)OC)C(c2cccc(F)c2)N2C(CC(=O)NCc3ccco3)=CSC2=N1` (stereo unspecified)?
12-LOX inh: -23.5%

How did O=Cc1cn[nH]c1-c1cccs1 do in these assays?
12-LOX inh: 16.7%

How did COc1ccccc1OCC(=O)Nc1ccc2oc(C)nc2c1 do in these assays?
12-LOX inh: 15.4%

How did Cc1cccc(C)c1-n1nnnc1C1(C)CCC(=O)N1c1ccc(N2CCOCC2)cc1 (stereo unspecified) do in these assays?
12-LOX inh: 11.2µM*

How did FC(F)(F)c1ccc(N2CCOCC2)c(NC2=NCCCCC2)c1 do in these assays?
Sfp inh: -3.5%; JMJD2A Tudor: -14.6%; BAZ2B block: inconclusive; HP1b binding inh: 18.1%; 12-LOX inh: inconclusive; G9a inh: 50.1µM*

What do the screens show for `Cc1oc(C(O)c2ccccc2F)nc1C(=O)Nc1ccc2[nH]ccc2c1` (stereo unspecified)?
12-LOX inh: 2.7%[176 µM]

How did Cn1c(C=C(C#N)C#N)ccc1-c1ccc(Cl)cc1 do in these assays?
12-LOX inh: -2.2%

How did COc1ccc(-c2nnc(SCC(=O)Nc3ccc4cn[nH]c4c3)n2-c2ccc(Cl)cc2)cc1 do in these assays?
12-LOX inh: -12.1%

How did O=C(CSc1nnc(COc2ccc(Cl)cc2)o1)Nc1nccs1 do in these assays?
12-LOX inh: 0.4%

What do the screens show for `CCCCN(CC(=O)NC(=O)NCc1ccccc1)c1ccccc1`?
12-LOX inh: -13.1%

Results for COc1ccc(/C=C/C(=O)c2ccc3c(c2)OCO3)c(OC)c1 ?
Sfp inh: -8.6%; JMJD2A Tudor: -8.5%; BAZ2B block: 1.6%; HP1b binding inh: 27.0%; 12-LOX inh: inconclusive; G9a inh: 0.6%[59 µM]

What do the screens show for `CC(C)c1ccc(C2NC(=O)c3c(sc4c3CCN(C)C4)N2)cc1` (stereo unspecified)?
JMJD2A Tudor: -21.5%; BAZ2B block: -1.6%; HP1b binding inh: 16.0%; 12-LOX inh: 146.8%; G9a inh: inconclusive

What do the screens show for `CN(C)c1ccc(NC(=O)C(=O)C2C(=O)Nc3ccccc32)cc1` (stereo unspecified)?
Sfp inh: -11.2%; JMJD2A Tudor: -24.6%; BAZ2B block: -14.7%; HP1b binding inh: 21.2%; 12-LOX inh: 18.3%; G9a inh: 56.2µM*

What do the screens show for `O=C1/C(=C/c2ccccc2O)SC(=S)N1Cc1cccnc1`?
Sfp inh: 50.1µM*; JMJD2A Tudor: -22.7%; BAZ2B block: 6.0%; HP1b binding inh: 2.3%; 12-LOX inh: inconclusive; G9a inh: inconclusive

Results for CN(C)c1ccc(C(N)=S)cc1 ?
12-LOX inh: 15.8µM*

Results for CC1CCc2[nH]c3ccc(C(=O)Nc4ccc(F)cc4)cc3c2C1 (stereo unspecified) ?
12-LOX inh: 9.1%

Results for O=C(Cc1ccccc1[N+](=O)[O-])N1CCOCC1 ?
Sfp inh: 6.3%; JMJD2A Tudor: -5.6%; BAZ2B block: 6.9%; HP1b binding inh: 30.4%; 12-LOX inh: 6.7%; G9a inh: 23.6%[59 µM]

Results for Cc1ccc(N=c2ssnc2Cl)cc1 ?
Sfp inh: 12.6µM*; JMJD2A Tudor: 31.6µM*; BAZ2B block: 44.7µM*; HP1b binding inh: 15.8µM*; 12-LOX inh: 1.58µM*; G9a inh: 1.58µM*

What do the screens show for `NC(=O)CC(c1ccccc1)c1ccco1` (stereo unspecified)?
Sfp inh: 13.4%; JMJD2A Tudor: -16.8%[57.1 µM]; BAZ2B block: -0.4%; HP1b binding inh: 27.6%; 12-LOX inh: -23.1%; G9a inh: -0.5%[59 µM]

Results for O=C(/C=C/c1ccc(F)cc1)NC(=S)NNC(=O)[C@H]1C[C@@H]1c1ccccc1 ?
Sfp inh: 18.7%; JMJD2A Tudor: -14.0%; BAZ2B block: -2.6%[57.1 µM]; HP1b binding inh: 22.5%; 12-LOX inh: inconclusive; G9a inh: 35.5µM*

How did Cc1ccc(NC(=O)Cn2c(-c3ccccc3)nc(C)c(CCO)c2=O)c(C)c1 do in these assays?
12-LOX inh: -8.9%

Results for O=C1CC(c2ccccc2)N(Cc2ccncc2)CCCN(C(=O)CCCc2ccccc2)CCN1 (stereo unspecified) ?
12-LOX inh: 29.3%

What do the screens show for `COc1ccc(C2c3c(ccc4ccccc34)Oc3ncn4nc(Cc5ccccc5)nc4c32)cc1OC` (stereo unspecified)?
Sfp inh: 0.8%; JMJD2A Tudor: -11.2%; BAZ2B block: -34.8%; HP1b binding inh: 22.5%; 12-LOX inh: -16.2%; G9a inh: 8.1%[59 µM]

What do the screens show for `COc1ccc(C(=O)NC(=S)NNC(=O)[C@H]2C[C@@H]2c2ccccc2)cc1OC`?
Sfp inh: -4.4%; JMJD2A Tudor: -25.4%; BAZ2B block: -0.4%; HP1b binding inh: -3.0%; 12-LOX inh: inconclusive; G9a inh: 44.7µM*

What do the screens show for `NC(=O)C1CCN(C(=O)c2cc(C3CC3)nc3ccccc23)CC1`?
12-LOX inh: -4.0%
